In ChEMBL document CHEMBL3988442, “University of Dundee, Small-Polar-MMV Screening Library” (2021):
Screen size: about 48,000 compounds; about 13,000 (27%) showed an effect of 50% or more. This is one part of the list.

test system: Wolbachia pipientis; experiment: Anti-Wolbachia Cell-Based Screen; format: functional; set-up: scale not given: in the data most compounds retested in dose-response had high values; details: 5 µM

Compound	Percent Effect [%]
Cc1ccc(C)c(C(=O)NC2CCC(N3C(=O)CCC3=O)CC2)c1 (stereo not given)	7.383
CCCSCC(=O)N1CCCC2(CCC(=O)N(CCc3c[nH]cn3)C2)C1 (stereo not given)	0.3412
CC(C)c1nncn1CCNC(=O)c1c(O)cc(F)cc1F	158.6
FC(F)Oc1ccccc1CN1CCCC(c2nccn2CC2CC2)C1 (stereo not given)	-15.63
CN(C(=O)c1ccccc1Cl)C1CCN(c2ccccn2)CC1	11.04
CCC(C)(NCC(=O)NC(C)C)c1nc(C)cs1 (stereo not given)	4.424
Cc1ccccc1CN1C[C@@H]2OCC(=O)N(CC(N)=O)[C@@H]2C1	-9.838
Cc1cc(CNC2CCCN(c3cccnn3)C2)no1 (stereo not given)	3.501
Cc1nc(N)cc(C2CCN2CCOc2ccccc2)n1 (stereo not given)	153.2
CCOCC(=O)N1CCC(Oc2ccc(Cl)cn2)CC1	-5.53
CCC(CC)NC(=O)c1ncn2c1CN(CC)S(=O)(=O)c1ccccc1-2.O=C(O)C(F)(F)F	4.599
O=C(C1CCCO1)N1CC[C@@H]2CN(Cc3ccccc3)S(=O)(=O)[C@@H]2CC1 (stereo not given in full)	-10.05
CC(C)C(CCO)NC(=O)Nc1cc(F)ccc1-n1cccn1 (stereo not given)	1.933
COCCN1CCN(CC(=O)N(C)Cc2ccsc2)CC1	-3.337
CCCn1ncnc1C(C)NC(=O)C1CCN(CC(N)=O)CC1 (stereo not given)	-16.66
COc1ccc(Cl)cc1-n1nc(C2CCCC2)nc1Cn1cnnn1	-18.77
CCN(CC)C(=O)CCNC(=O)c1ccccc1N1CCOCC1	-16.45
CC(C)c1nn(C)c(N(C)C)c1CNCC(O)c1cccc(F)c1 (stereo not given)	133.5
Cc1ccc2cccc(C(=O)N3CCN(c4cccnn4)CC3)c2n1	-2.333
Cc1nnc(N2CCOC(C)(C(=O)NC3CCCC3)C2)c2ccccc12 (stereo not given)	100.6
O=C(NCCCn1cncn1)NCC(c1ccco1)N1CCCCC1 (stereo not given)	9.107
CN(CCc1ccccc1)C1CCCN(Cc2nccn2C)C1 (stereo not given)	-2.668
CCn1c(C2CCN(C(=O)c3cc(CC(C)C)no3)CC2)nn(C)c1=O	80.93
Cn1cnnc1CNC(=O)C1CCCN(Cc2cccc(F)c2)C1 (stereo not given)	-3.668
CN(C)S(=O)(=O)N1C[C@@H]2CC[C@H](C1)N(Cc1ccc3[nH]ccc3c1)C2	10.36

Compound	Percent Effect [%]
CCCc1nc(C(=O)NC(COC)c2ccnn2C)cs1 (stereo not given)	113.9
O=C(CN1CCOc2ccccc2C1)N1Cc2cnn(CCO)c2C1	6.512
COCCN(CC1CCCN(C2Cc3ccccc3C2)C1)C(=O)CO (stereo not given)	-6.477
Cc1cc(N(C)CCCn2cccn2)nc(N)n1	93.8
Cn1cccc1C(=O)N1CCC2(CC1)CCN2S(C)(=O)=O	-0.7561
Cn1ccc(C(=O)NC2CCC23CCN(CC2CCOCC2)CC3)c1.O=C(O)C(F)(F)F (stereo not given)	102.1
CCS(=O)(=O)N1CCC(Nc2c(F)cc(C#N)cc2F)CC1	12.27
Cc1noc([C@@H]2CC[C@@H]3[C@@H](CCN3S(=O)(=O)c3cccnc3)O2)n1.O=C(O)C(F)(F)F	4.369
COCc1nc(C(=O)N2CCCC(n3ccnc3C(C)C)C2)cs1 (stereo not given)	114
Cc1cnc(N2CCCC3(CCN(Cc4csc(C)n4)C3=O)C2)nc1.O=C(O)C(F)(F)F.O=C(O)C(F)(F)F (stereo not given)	-16.03
CCS(=O)(=O)N1CCC(c2nc3ccc(-c4ccccc4)cn3n2)CC1	-9.682
CN(C)S(=O)(=O)N1CC[C@@H]2CN(Cc3cnn(C)c3)C[C@@H]2C1	-2.262
Cl.O=C(c1ccoc1)N1CCC(NCc2ccccc2Cl)CC1	-26.85
COc1ccc(C(=O)N2CCN3C(=O)CNC(=O)[C@@H]3C2)cc1	-1.212
CCCc1nnc2sc(C3CCS(=O)(=O)CC3)nn12	102.2
O=C(NCc1nnc2n1CCC2)N1CCc2sccc2C1	90.24
Cc1cc(C)c2nc(CN3CCC(C#N)CC3)cc(O)c2c1	-6.492
CS(=O)(=O)N1Cc2nc(C(=O)NCc3ccccc3)oc2C1	1.051
Cc1nonc1CN(C)c1nc(-c2ccco2)nc2c1CCN(C)CC2	97.89
C[C@@H]1CN(C(=O)C2(Cn3cccn3)CC2)CC[C@@]1(O)C1CC1	95.17
CC(C)N1CCCC(C(=O)N(C)CCCc2cnn(C)c2)C1 (stereo not given)	-3.497
Cn1nnc2c(sc3nc(N4CCOCC4)c4c(c32)CCC4)c1=O	117
Cn1cc(C#N)cc1C(=O)NC1(C#N)CCSCC1	-2.619
CCCN(CC(=O)OC)C(=O)c1sc(C)nc1C	1.933
Cl.Cl.O=C(NCc1cncc2c1CCN(C1CCOC1)C2)c1ccco1 (stereo not given)	112.9
